Compound activity (PubChem)
Shown are actives, neighbours in structure and some others; about 3% of the full set was active somewhere.
BioA inh: M. tuberculosis BioA enzyme inhibitors, primary screen, biochemical, plate reader, single point, HTS | 7,8-diaminopelargonic acid synthase BioA (Mycobacterium tuberculosis) | purified M. tuberculosis BioA enzyme | inhibition, % at 9.99 µM | 360,000 tested, 0.096% active | AID 602481, 2012; in the data active means inhibition above about 40%; inconclusive means no clear call, values can overlap the other calls
GDH-TPI inh: GDH-TPI coupling enzyme inhibitors, primary screen, artefact control for M. tuberculosis FBA inhibitor project, biochemical, absorbance, full deck; GDH-TPI coupled enzyme counterscreen, NADH absorbance; inhibition, % at 4.8 µM; 360,000 tested, 1.2% active; in the data active means inhibition above about 30%;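 further: 0% = DMSO wells and 100% = wells lacking the enzyme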
FadD28 binding: inhibitors of FadD28 bisubstrate probe binding, primary screen, biochemical, fluorescence polarization, single point; Mycobacterium tuberculosis FadD28 fatty-acid-AMP ligase; inhibition, % at 12.5 µM; 360,000 tested, 0.22% active; AID 588549, 2011; in the data active means inhibition above about 8.5%, passing the limit was not always enough; inconclusive means no clear call, values can overlap the other calls
Rv3671c protease: Rv3671c serine protease inhibitors, primary screen, biochemical, fluorescence polarization, M. tuberculosis H37Rv; inhibition, % at 5.96 µM; 320,000 tested, 0.048% active; in the data active means inhibition above about 38%;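 further: extracellular domain of Rv3671c used as enzyme; 0% = enzyme with DMSO and 100% = no enzyme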
Mtb FBA inh: Mtb FBA enzyme inhibitors, primary screen, biochemical, fluorescence, strain H37Rv; 360,000 tested, 2.3% active; Fructose-bisphosphate aldolase (Mycobacterium tuberculosis (strain ATCC 25618 / H37Rv)), …; purified M. tuberculosis FBA, fluorescence read-out; inhibition, % at 1 µM; in the data active means inhibition above about 27%;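 further: 0% = vehicle and 100% = reference inhibitor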
Target sequence (P9WQA3 whole entry, looked up): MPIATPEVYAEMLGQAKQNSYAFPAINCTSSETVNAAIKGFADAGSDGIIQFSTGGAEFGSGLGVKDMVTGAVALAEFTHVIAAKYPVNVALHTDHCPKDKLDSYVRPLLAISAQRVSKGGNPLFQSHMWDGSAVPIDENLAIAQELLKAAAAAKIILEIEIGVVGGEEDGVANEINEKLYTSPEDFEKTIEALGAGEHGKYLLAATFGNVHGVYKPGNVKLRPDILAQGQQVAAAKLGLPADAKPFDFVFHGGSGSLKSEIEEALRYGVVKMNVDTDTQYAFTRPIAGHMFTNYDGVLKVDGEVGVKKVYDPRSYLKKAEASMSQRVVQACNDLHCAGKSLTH
* hit, by the source's call; u = inconclusive; x = not tested or not shown; + = active, no number.

SMILES	BioA inh	GDH-TPI inh	FadD28 binding	Rv3671c protease	Mtb FBA inh
O=C(CN(Cc1ccc(Br)cc1)S(=O)(=O)c1ccccc1)NCc1cccnc1	0	-5	-6	5	1
Cc1cccc(NS(=O)(=O)c2nnc(NC(=O)c3ccc(C)c(C)c3)s2)c1	-2	25	-3	-24	0
O=C(NCc1cccnc1)/C(=C\c1ccc(-c2ccc(Br)cc2)o1)S(=O)(=O)c1ccccc1	1	32*	-2	-44	-1
O=[N+]([O-])c1ccc(-c2nc3ccc([N+](=O)[O-])cc3[nH]2)cc1	1	31*	0	3	1
O=C(NCC1CCCO1)c1sc(=S)n2c1[nH]c(=O)c1ccc(C(=O)N3CCCCC3)cc12 (stereo unspecified)	2	15	10.0*	-2	-2
O=C(O)c1cc2ccc3ccccc3c2oc1=O	2	10	-2	-1	196*
C[C@@H]1CCCCO[C@@H](CN(C)C(=O)c2ccccc2)[C@@H](C)CN([C@@H](C)CO)C(=O)c2cc(NS(=O)(=O)c3cccs3)ccc2O1	0	x	x	x	x
C[C@@H]1CN([C@@H](C)CO)C(=O)c2cc(NS(=O)(=O)c3ccc(F)cc3)ccc2O[C@@H](C)CCCCO[C@@H]1CN(C)Cc1ccncc1	0	x	x	x	x
CCNC(=S)NNC(=O)c1cccn(Cc2ccc(Cl)cc2Cl)c1=O	1	32*	1	-1	11
COc1cccc(C(=O)Nc2nnc(-c3ccc(OC)cc3OC)s2)c1	0	4	-5	-3	0
CCCCCCCCCCCCCCCCn1cc[n+](C)c1	x	3	49*	13	-4
Cc1noc(C)c1NC(=O)N[C@H]1CC[C@H](CC(=O)N2CCCCC2)O[C@H]1CO	-3	x	x	x	x
COc1cccc(C(=O)Nc2nnc(S(=O)(=O)Nc3cccc(C)c3)s2)c1	-2	37*	-1	-16	6
Cc1ccc(S(=O)(=O)N(C)C[C@@H]2Oc3c(NC(=O)NC(C)C)cccc3C(=O)N([C@@H](C)CO)C[C@@H]2C)cc1	-1	x	x	x	x
O=C(O)c1cc2cc(Cl)cc(Cl)c2oc1=O	-1	10	3	-13	5
C(=NN=Cc1c[nH]c2ccccc12)c1c[nH]c2ccccc12	-1	41*	-3	x	-3
Cc1ccc(C(=O)N/C(=C/c2ccc(-c3cc(C(F)(F)F)ccc3Cl)o2)C(=O)NCc2cccnc2)cc1	-3	30	-2	-28	5
O/N=C/c1c[nH]c2ccccc12	x	-5	-3	0	-5
CCCOc1ccc(/C=N/NC(=S)Nc2ccccc2[N+](=O)[O-])c(O)c1	x	x	x	10	x
CCCCNC(=O)c1sc(=S)n2c1[nH]c(=O)c1ccccc12	3	4	24*	-3	-16
Nc1ccc2nc(-c3cccc(-c4nc5ccc(N)cc5[nH]4)c3)[nH]c2c1	x	27	-1	25	0
Cc1noc(C)c1NC(=O)N(C)C[C@H]1OCCCC[C@@H](C)Oc2ccc(NS(=O)(=O)c3c(C)noc3C)cc2C(=O)N([C@@H](C)CO)C[C@H]1C	4	x	x	x	x
O=[N+]([O-])c1cc(/C=N/NC(=S)Nc2ccccc2Cl)ccc1Cl	-1	33*	-4	-16	-1
CCOc1ccc(CCNC(=O)c2ccc3c(=O)[nH]c4c(C(=O)NC(C)C)sc(=S)n4c3c2)cc1	-3	5	21*	-10	4
C[C@@H]1CN([C@H](C)CO)C(=O)c2cc(NC(=O)C3CCCCC3)ccc2O[C@H]1CN(C)Cc1ccccc1	2	x	x	x	x
SMILES	BioA inh	GDH-TPI inh	FadD28 binding	Rv3671c protease	Mtb FBA inh
O=C(NCCc1ccccc1)c1ccc2c(=O)[nH]c3c(C(=O)NCC4CCCO4)sc(=S)n3c2c1 (stereo unspecified)	5	7	61*	-24	3
CC1(C)Oc2cc3oc(-c4cc(O)cc(O)c4)cc3cc2CC1O (stereo unspecified)	1	29	u	2	89*
Cc1cc2nc(-c3ccccc3O)[nH]c2cc1C	-1	15	-2	x	157*
S=C(N/N=C/c1ccc(Cl)c(Cl)c1)Nc1ccccc1Cl	x	2	-1	-4	-3
CC(C)(C)NC(=O)c1cc2c(ccc3ccccc32)oc1=O	4	5	0	5	80*
COc1ccc(S(=O)(=O)N(C)C[C@@H]2Oc3c(NC(=O)c4cnccn4)cccc3C(=O)N([C@H](C)CO)C[C@H]2C)cc1	-2	x	x	x	x
C=CCc1cccc2cc(C(=O)NC(C)(C)C)c(=O)oc12	-2	3	0	2	0
Nc1ccc(-c2nc3ccc([N+](=O)[O-])cc3[nH]2)cc1	x	22	-3	-1	2
Cc1ccc(C)c(-c2nc3ccc(N)cc3[nH]2)c1	-3	-2	-6	-17	189*
O=C(NCc1cccnc1)/C(=C/c1ccc(-c2cccc(C(F)(F)F)c2)o1)NC(=O)c1ccccc1	-2	33*	-13	-3	2
O=C1CS/C(=N/N=C/c2c[nH]c3ccccc23)N1	0	35*	0	1	1
C[C@H](CO)N1C[C@H](C)[C@@H](CN(C)Cc2cncnc2)Oc2cc(/C=C/c3ccccc3)ccc2S1(=O)=O	1	x	x	x	x
O=C(NCc1cccnc1)/C(=C/c1ccc(-c2ccc(Cl)cc2)o1)S(=O)(=O)c1ccccc1	0	40*	-5	-15	5
Nc1ccc2nc(-c3cc(Cl)c(N)c(Cl)c3)[nH]c2c1	-2	35*	u	15	25
Cc1ccc(NC(=S)N/N=C/c2ccc(Cl)c([N+](=O)[O-])c2)cc1	x	33*	0	9	-3
C[C@H](CO)N1C[C@H](C)[C@@H](CN(C)C(=O)c2cccc(F)c2)Oc2ncc(-c3cncnc3)cc2C1=O	-3	x	x	x	x
COc1cccc(C(=O)Nc2nnc(-c3ccccc3)s2)c1	-1	36*	-1	x	19
Cc1ccc(C=NNC(=O)C(=O)Nc2ccc(Cl)c([N+](=O)[O-])c2)cc1	x	x	-4	x	-1
Cc1ccc(S(=O)(=O)N(C)C[C@@H]2Oc3cc(Br)ccc3S(=O)(=O)N([C@H](C)CO)C[C@@H]2C)cc1	-2	x	x	x	x
Cc1ccc2nc(Cc3ccc(N)cc3)[nH]c2c1	-1	9	-2	3	1
Nc1ccc(-c2nc3c(Cl)c(N)ccc3[nH]2)cc1	-7	38*	11*	-5	+
COc1ccc(/C=N/NC(=S)Nc2ccccc2[N+](=O)[O-])cc1O	8	49*	-3	-8	-9
COCC(=O)Nc1ccc2c(c1)[C@H]1C[C@@H](CC(=O)NCCc3ccccc3)O[C@H](CO)[C@H]1O2	-1	x	x	x	x
Cc1nc2ccc(-c3nc4ccc(N)cc4[nH]3)cc2[nH]1	x	4	-5	16	+
Cc1ccccc1NC(=O)Nc1ccc2c(c1)C(=O)N(C)[C@H]1CC[C@H](CC(=O)O)O[C@H]1CO2	4	x	x	x	x
